# Bioassay records as filed in PubChem.
# IMPase Li inh = qHTS Assay for Identifying the Cell-Membrane Permeable IMPase Inhibitors: Potentiation with Lithium. AID 1457, 2008. CHO-M1 cells, IP1 TR-FRET (IP-One), carbachol + lithium. 0.35% of 210,000 active. Potency, µM (doses to about 59.4 µM), usual class: inhibitors;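 further: IP1 builds up when IMPase is blocked and the TR-FRET signal falls; nearly all actives have a fitted effect of over 50% in size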
#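 Readout is a homogeneous TR-FRET IP1 immunoassay (Ex 320, Em 665 and 620), where raised cytosolic IP1 lowers signal. Cells were CHO-M1 treated 30 min at 37C with test compounds plus a little lithium; AC50 values came from Hill-equation fitting.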
# ALOX15B inhib = qHTS Assay for Inhibitors of 15-hLO-2 (15-human lipoxygenase 2); 0.56% of 110,000 active; Potency, µM (series often up to 57.1 µM), hits mostly inhibitors; purified 15hLO-2, xylenol orange hydroperoxide absorbance; Polyunsaturated fatty acid lipoxygenase ALOX15B (Homo sapiens), O15296; further: nearly all actives have a fitted effect of over 60% in size
#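 Purified human 15hLO-2 (50 nM) preincubated 15 min with compound, then 45 uM arachidonic acid for 90 min at RT in 25 mM Hepes pH 7.5, 0.01% Triton X-100. Hydroperoxide detected by Fe-xylenol orange; 573/405 nm absorbance ratio.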
# PNC assembly inh = High Content Assay for Compounds that inhibit the Assembly of the Perinucleolar Compartment; 3.1% of 140,000 active; activity change (PNC), negative = inhibition, % at 10 µM; PC3M PTB-GFP, PNC prevalence imaging, 16 h; stronger effect = lower value;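 active means readout at or below -70, meaning at least 70% loss of cells showing the perinucleolar compartment, a nuclear body marking cancer cells; inconclusive means readout between -30 and a set limit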
#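 Read-out is percentage of cells bearing a perinucleolar compartment, from automated 20x imaging of fixed, Hoechst-stained PC3M PTB-GFP cells. Cells were seeded 4 h, then exposed 16 h to compound (23 nl of library stock) in duplicate plates.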
# ALOX12 inhib = qHTS Assay for Inhibitors of 12-hLO (12-human lipoxygenase); Polyunsaturated fatty acid lipoxygenase ALOX12 (Homo sapiens), P18054; purified 12-hLO, xylenol orange hydroperoxide absorbance; Potency, µM (top dose mostly 57.1 µM), actives largely listed as inhibitors; 0.12% of 150,000 active; AID 1452, 2008; further: nearly all actives have a fitted effect of over 55% in size
# Target sequence (P18054 whole entry, looked up): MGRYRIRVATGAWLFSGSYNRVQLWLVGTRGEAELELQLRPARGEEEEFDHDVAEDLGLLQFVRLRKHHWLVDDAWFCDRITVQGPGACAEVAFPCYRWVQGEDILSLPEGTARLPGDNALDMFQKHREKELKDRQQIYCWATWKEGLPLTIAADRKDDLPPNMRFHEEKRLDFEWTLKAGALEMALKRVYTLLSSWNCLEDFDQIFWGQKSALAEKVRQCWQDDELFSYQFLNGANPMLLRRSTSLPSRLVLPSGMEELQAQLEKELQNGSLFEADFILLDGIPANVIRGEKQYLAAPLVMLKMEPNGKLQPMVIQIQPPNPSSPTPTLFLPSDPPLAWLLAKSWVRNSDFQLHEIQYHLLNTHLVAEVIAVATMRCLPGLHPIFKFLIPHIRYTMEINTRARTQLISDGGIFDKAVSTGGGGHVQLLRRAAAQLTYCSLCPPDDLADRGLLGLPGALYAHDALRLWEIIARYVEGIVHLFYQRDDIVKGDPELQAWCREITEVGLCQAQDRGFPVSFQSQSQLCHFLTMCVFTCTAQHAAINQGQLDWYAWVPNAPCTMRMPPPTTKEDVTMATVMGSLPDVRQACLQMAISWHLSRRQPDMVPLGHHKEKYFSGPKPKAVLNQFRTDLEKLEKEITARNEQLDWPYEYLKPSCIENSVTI
#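 Hydroperoxide formation by human 12-lipoxygenase from 40 uM arachidonic acid was followed colorimetrically via ferric-xylenol orange complex, using the 573/405 nm absorbance ratio. Enzyme concentration was 150 nM, with 30 min reaction at room temperature.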
# IMPase cell inh = qHTS Assay for Identifying the Cell-Membrane Permeable IMPase Inhibitors. CHO-M1 cells, IP1 accumulation, HTRF TR-FRET ratio. inhibition (IP1 accumulation), % at 46.1 µM. Inositol monophosphatase 1 (Rattus norvegicus), P97697. AID 901, 2007. 120,000 tested, under 10 active; active means well fitted curve in the direction sought with a large enough effect in the signal ratio, not every such curve was filed as active; inconclusive means small, poorly fitted or top-dose-only effect, or a change in a side signal; inactive means no such curve, though single readings can be large or run the other way; the % refers to the signal ratio;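 further: cells stimulated with carbachol in lithium chloride buffer; higher means more IMPase inhibition seen as more IP1 and lower FRET ratio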
#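 Measured: the HTRF emission ratio (665/620 nm) plus the 620 nm donor channel, each fitted to the Hill equation to give AC50. Cells were CHO-M1 given compounds up to 46 uM and a 30 min carbachol stimulation at 37C.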
# Hits are given with their value; . = inactive; ? = inconclusive; / = no result given; [ ] = another dose, or the depositor's remark. Only a selection was taken, and hits are over-represented in it overall. Unless noted, the call rests on the fitted dose curve; in most records, active means well fitted curve in the direction sought with a large enough effect; inconclusive means small, poorly fitted or top-dose-only effect, or another doubt; inactive means no such curve, though single readings can be large; an effect the other way counts as inactive or inconclusive.
SMILES,IMPase Li inh,ALOX15B inhib,PNC assembly inh,ALOX12 inhib,IMPase cell inh
COc1ccc(C(=O)CSc2n[nH]c(-c3ccco3)n2)cc1,.,.,-107.0,.,.
N=c1c2c(-c3ccccc3)c(-c3ccccc3)n(Cc3ccco3)c2ncn1Cc1ccco1,.,.,.,.,.
COc1ccccc1CN1CCCC2(CCN(C(=O)c3c(C)noc3C)CC2)C1,.,.,/,.,/
c1ccc(C2=Nc3ccccc3SC2c2nc3ccccc3[nH]2)cc1 (stereo not given),.,25µM,.,?,.
CCOc1cccc(-c2nnc(SCC(=O)Nc3ccc(OC)c(OC)c3)n2N)c1,.,.,-108,.,.
CC1=CC(C)(C)N(S(=O)(=O)c2ccc(F)cc2)c2ccccc21,.,.,?,.,.
COc1ccccc1N1CCN(C(=O)CSc2ncccc2-c2nc3ccccc3[nH]2)CC1,.,.,.,.,.
COc1ccccc1OCCNC(=O)c1cc(SC)ccc1Cl,.,/,-113.0,.,/
O=C(NNS(=O)(=O)c1ccccc1)C1CCN(S(=O)(=O)c2ccc(Cl)cc2)CC1,.,/,-100,.,.
CCOC(=O)c1c(C)n(C)c2ccc(OC)c(NC(=O)CN3CCSCC3)c12,.,.,-105,.,.
CCCCOC(=O)Nc1cccc(C(C)=O)c1,.,.,?,.,.
Cc1ccc(-c2ccc(/C=C3\C(=O)ON=C3c3ccccc3)o2)c([N+](=O)[O-])c1,.,4µM,.,.,.
COc1ccc(CN2C3CCCC2CC(NC(=O)Nc2ccccc2C)C3)cc1 (stereo not given),.,/,-100,.,.
COc1cc(C(=O)CSc2nncn2C)cc(OC)c1OC,.,.,-111,.,.
CC(=O)N1CCN(C)CC1,.,.,/,.,.
COC(=O)CSc1nnc(-c2cnccn2)n1C,.,/,.,.,.
O=C(c1ccccc1)N1CCN(CC#Cc2ccccc2)CC1,.,.,.,.,.
CS(=O)(=O)N1CCc2cc(-c3csc(NC(=O)Cc4ccccc4)n3)ccc21,.,/,-119,.,.
CC(C)CN(C(=O)CN1CCN(c2ccccc2O)CC1)c1c(N)n(CC(C)C)c(=O)[nH]c1=O,.,/,-86,.,/
Cc1ccc(-c2nc3sc(C(N)=O)c(N)c3c3c2CCCC3)cc1,11µM,/,.,.,/
COc1ccccc1C1C(C(=O)Nc2ccccc2)=C(C)Nc2nc(-c3ccccc3)nn21 (stereo not given),/,/,/,/,.
CC1CC2C3CC(F)C4=CC(=O)C=C[C@@]4(C)[C@@]3(F)C(O)C[C@]2(C)[C@]1(O)C(=O)COC(=O)C(C)(C)C (stereo not given in full),.,.,/,.,/
CCc1c(C(=O)Nc2cc(C)ccc2OC)[nH]c(C)c1C(C)=O,.,.,-94,.,.
O=C(Nc1cccnc1)c1ccc(C(=O)Nc2cccnc2)cc1,.,/,/,/,/
CC(C)CCNC(=O)C(c1ccc(O)cc1)N(Cc1cccs1)C(=O)C1COc2ccccc2O1 (stereo not given),.,/,.,.,/
SMILES,IMPase Li inh,ALOX15B inhib,PNC assembly inh,ALOX12 inhib,IMPase cell inh
Cc1cc(C)c(S(=O)(=O)N(CC(=O)NCc2cccnc2)C2CCCCC2)c(C)c1,.,.,-88,.,.
COC(=O)[C@@]1(Cc2ccc(F)cc2)[C@H]2c3cc(C(=O)N4CCCC4)n(CC4CC4)c3C[C@H]2CN1C(=O)c1ccccc1,.,.,/,.,/
COC(=O)N1C(c2ccccc2)=Cc2ccccc2C1C1(C(=O)OC)CCCC1=O (stereo not given),.,/,/,.[11.4 µM],/
CC1=C(C#N)c2nc(N)c(C#N)c(C)c2/C1=C\c1ccc(C)cc1,.,25.1µM,.,.,.
Oc1c(Br)cc(Br)cc1CN(Cc1cc(Br)cc(Br)c1O)C1CCCCC1,.,.[11.4 µM],/,.[11.4 µM],/
O=C(O)[C@@H]1CCN(Cc2oc(CO)cc(=O)c2O)C1,.,.[11.4 µM],/,.[11.4 µM],/
O=C(CN(C1CCCCC1)S(=O)(=O)c1ccc(Br)cc1)NCc1ccncc1,.,/,/,/,/
O=c1c(-c2ccc(F)cc2)nc2cnc(Nc3ccccc3)nc2n1Cc1cccs1,.,.,/,.,/
